Laboratory results reported in PubChem BioAssay.
Calls of active or inactive are those of the source.

Legend:
Albumin (Bos taurus) = Albumin (Bos taurus) (UniProt P02769); experiment: bovine serum albumin binders on microarray, profiling panel, artefact control for SMM control protein annotation, biochemical, small-molecule microarray, Alexa647 label, 635/667 nm fluorescence (AID 1118); settings: BSA-A647 binding, fluorescence 635 nm, higher = more signal;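 note: score merges 667 nm emission intensity and signal-to-noise per printed compound spot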
[1] = small-molecule microarray binders of probe aXIP, primary screen, biochemical, NeuroSMM set, 635/667 nm fluorescence (AID 1119); settings: higher = more signal, called active from +8 up or from −8 down;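 note: probe is the protein aXip251-270 applied at 1 µg/mL to compound-printed slides; binding of probe to printed compounds measured as 667 nm fluorescence plus signal to noise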
[2] = small-molecule binders of probe aNOTCH3, primary screen, biochemical, small-molecule microarray, 635/667 nm fluorescence (AID 1120); settings: higher = more signal;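 note: probe is a biotin-tagged antibody raised against NOTCH3 rather than NOTCH3 protein; score merges spot fluorescence near 667 nm with spot signal to noise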
[3] = small-molecule binders of probe aNOTCH2, primary screen, biochemical, small-molecule microarray, 635/667 nm fluorescence (AID 1121); settings: higher = more signal;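 note: score merges feature fluorescence read at 667 nm with its signal to noise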
[4] = target: Carbonic anhydrase 2 (Homo sapiens) (UniProt P00918); experiment: CAII small-molecule binders, profiling panel, biochemical, small-molecule microarray, Alexa647-labelled CAII (AID 1122); settings: CAII-A647 binding fluorescence, higher = more signal
[5] = COS7 lysate on small-molecule microarray, probe aHis, 635 nm (AID 1123); settings: COS7 cell lysate, fluorescence, higher = more signal;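 note: z-score combines 667nm fluorescence intensity with signal-to-noise per printed compound spot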
[6] = compound binding in COS7 lysate, probe aLAP1, primary screen, cell lysate, small-molecule microarray (AID 1124); settings: probe aLAP1, fluorescence, higher = more signal;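 note: lysate comes from COS7 cells expressing LAP1 and is applied at 0.3 µg/mL; score merges spot fluorescence near 667 nm with signal-to-noise over triplicate slides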
Sam68 (KHDRBS1) = experiment: Sam68 small-molecule binders, primary screen, biochemical, small-molecule microarray, 635 nm fluorescence (AID 1125); settings: small-molecule microarray binding, higher = more signal;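 note: score merges 667 nm channel intensity with signal to noise over triplicate slides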
[7] = system: Chordin-like protein 2 (CHRDL2); experiment: CHRDL2 small-molecule binders, primary screen, biochemical, small-molecule microarray, 635 nm fluorescence (AID 1126); settings: small-molecule microarray binding, fluorescence 635 nm; higher = more signal;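 note: printed compound slides probed with Chrdl2 protein at 4 µg/mL for 1 h at 4 C; score merges 667 nm emission intensity with signal to noise over three replicate slides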
[8] = target: Concanavalin-A (Canavalia ensiformis) (UniProt P02866); experiment: ConA small-molecule binders, primary screen, artefact control for SMM control protein annotation, biochemical, small-molecule microarray, Alexa647 label, 635 nm (AID 1127); settings: ConA-A647 binding fluorescence, higher = more signal;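 note: z combines 667 nm emission intensity with signal-to-noise across three replicate slides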
[9] = anti-His antibody binders, primary screen, artefact control for SMM control protein annotation, biochemical, small-molecule microarray, 635 nm fluorescence (AID 1128); settings: anti-His Alexa647 antibody binding, higher = more signal;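 note: score merges feature fluorescence with signal-to-noise for each printed compound spot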
[10] = system: Human papillomavirus type 1a E7 protein (residues 1-88); experiment: HPV1a E7 small-molecule binders, primary screen, biochemical, small-molecule microarray, residues 1-88, 635 nm (AID 1129); settings: small-molecule microarray binding, fluorescence 635 nm; higher = more signal
[11] = target: Focal adhesion kinase 1 (Homo sapiens) (UniProt Q05397); experiment: small-molecule microarray binders of FAK, primary screen, biochemical, 635/667 nm fluorescence, BSA, DTT (AID 1130); settings: PTK2 binding, 635 nm fluorescence, higher = more signal;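 note: composite of spot emission at 667 nm and signal to noise over triplicate slides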
[12] = system: Fibrinogen (Alexa647-labelled); experiment: fibrinogen binders on compound microarrays, profiling panel, artefact control for SMM control-protein annotation, biochemical, small-molecule microarray, 635/667 nm fluorescence (AID 1131); settings: fibrinogen-A647 binding fluorescence, higher = more signal;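 note: z-score merges 667 nm fluorescence with per-spot signal-to-noise over triplicate slides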
[13] = target: Follistatin (Homo sapiens) (UniProt P19883); experiment: follistatin binders on small-molecule microarrays, primary screen, biochemical, small-molecule microarray, 635/667 nm fluorescence (AID 1132); settings: FST binding, 635 nm fluorescence, higher = more signal
[14] = target: Fibroblast growth factor 2 (Homo sapiens) (UniProt P09038); experiment: FGF2 binders on small-molecule microarrays, primary screen, biochemical, small-molecule microarray, 635/667 nm fluorescence (AID 1133); settings: small-molecule microarray binding, FGF2, fluorescence 635/667; higher = more signal
[15] = mitochondrial membrane potential change in A549 cells, profiling panel, cell-based, JC-1 fluorescence, basal, 24 h, 100 nL (AID 1138); settings: higher = more signal;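 note: A549 lung adenocarcinoma cells under basal conditions with no added stimulus; test concentration not given here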
Lefty1 = Lefty1 binders on small-molecule microarrays, primary screen, biochemical, small-molecule microarray, 635/667 nm fluorescence (AID 1139); settings: small-molecule microarray binding, fluorescence 635/667; higher = more signal
[16] = system: wheat germ agglutinin (Triticum aestivum), Alexa647-labelled; experiment: wheat germ agglutinin binders on compound microarrays, profiling panel, artefact control for SMM control-protein annotation, biochemical, small-molecule microarray, 635/667 nm fluorescence (AID 1140); settings: WGA-A647 binding, 635 nm fluorescence, higher = more signal;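 note: score merges 667 nm feature emission with signal to noise over triplicate slides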
[17] = target: Luciferin 4-monooxygenase (Photinus pyralis) (UniProt P08659); experiment: firefly luciferase enzyme inhibitors, primary screen, biochemical, luminescence, purified enzyme, 2006 set (AID 1141); settings: SteadyGlo luminescence, 30 min, higher = more signal, called active from +8 up or from −8 down;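 note: cell-free assay with purified firefly luciferase at 100 ng per well in PBS; test concentration not given here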
Luciferin 4-monooxygenase (Photinus pyralis), sequence (P08659 whole entry, looked up): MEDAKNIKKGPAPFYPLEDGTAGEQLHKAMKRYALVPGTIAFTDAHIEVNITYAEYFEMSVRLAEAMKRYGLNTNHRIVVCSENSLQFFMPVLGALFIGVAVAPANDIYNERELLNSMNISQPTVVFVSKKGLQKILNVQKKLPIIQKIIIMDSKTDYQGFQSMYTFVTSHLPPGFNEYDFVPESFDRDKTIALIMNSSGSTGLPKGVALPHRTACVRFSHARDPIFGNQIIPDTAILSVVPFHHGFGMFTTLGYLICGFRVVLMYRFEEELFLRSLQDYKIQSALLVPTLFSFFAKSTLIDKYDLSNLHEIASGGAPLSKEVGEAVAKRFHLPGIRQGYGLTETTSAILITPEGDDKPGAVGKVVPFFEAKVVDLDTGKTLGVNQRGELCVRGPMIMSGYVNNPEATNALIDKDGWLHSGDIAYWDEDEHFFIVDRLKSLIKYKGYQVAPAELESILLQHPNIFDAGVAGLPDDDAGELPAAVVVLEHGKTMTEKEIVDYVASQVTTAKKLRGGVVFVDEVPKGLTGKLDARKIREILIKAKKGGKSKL

Fibroblast growth factor 2 (Homo sapiens), sequence (P09038 whole entry, looked up): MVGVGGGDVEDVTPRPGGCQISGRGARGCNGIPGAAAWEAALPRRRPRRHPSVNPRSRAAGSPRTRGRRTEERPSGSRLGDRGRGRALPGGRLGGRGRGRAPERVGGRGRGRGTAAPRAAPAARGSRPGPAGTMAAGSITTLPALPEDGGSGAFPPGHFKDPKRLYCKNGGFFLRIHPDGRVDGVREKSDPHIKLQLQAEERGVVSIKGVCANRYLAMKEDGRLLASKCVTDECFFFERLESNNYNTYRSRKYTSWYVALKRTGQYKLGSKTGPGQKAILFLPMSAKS
Concanavalin-A (Canavalia ensiformis), sequence (P02866 whole entry, looked up): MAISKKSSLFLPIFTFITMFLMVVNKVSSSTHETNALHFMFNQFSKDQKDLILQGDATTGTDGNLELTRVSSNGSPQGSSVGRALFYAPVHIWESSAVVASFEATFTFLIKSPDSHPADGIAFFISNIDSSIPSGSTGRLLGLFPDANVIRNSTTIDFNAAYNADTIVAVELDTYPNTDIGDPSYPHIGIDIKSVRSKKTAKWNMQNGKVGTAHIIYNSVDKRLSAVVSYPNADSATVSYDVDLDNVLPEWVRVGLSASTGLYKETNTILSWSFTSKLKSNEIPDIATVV
Follistatin (Homo sapiens), sequence (P19883 whole entry, looked up): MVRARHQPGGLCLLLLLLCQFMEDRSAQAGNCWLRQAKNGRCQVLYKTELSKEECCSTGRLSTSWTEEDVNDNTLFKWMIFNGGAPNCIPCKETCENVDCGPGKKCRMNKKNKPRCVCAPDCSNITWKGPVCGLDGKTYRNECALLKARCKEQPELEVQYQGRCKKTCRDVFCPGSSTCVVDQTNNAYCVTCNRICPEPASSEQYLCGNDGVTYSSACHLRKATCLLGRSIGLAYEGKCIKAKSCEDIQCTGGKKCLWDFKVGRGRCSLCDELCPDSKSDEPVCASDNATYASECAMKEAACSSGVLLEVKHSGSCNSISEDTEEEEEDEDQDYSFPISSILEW
Albumin (Bos taurus), sequence (P02769 whole entry, looked up): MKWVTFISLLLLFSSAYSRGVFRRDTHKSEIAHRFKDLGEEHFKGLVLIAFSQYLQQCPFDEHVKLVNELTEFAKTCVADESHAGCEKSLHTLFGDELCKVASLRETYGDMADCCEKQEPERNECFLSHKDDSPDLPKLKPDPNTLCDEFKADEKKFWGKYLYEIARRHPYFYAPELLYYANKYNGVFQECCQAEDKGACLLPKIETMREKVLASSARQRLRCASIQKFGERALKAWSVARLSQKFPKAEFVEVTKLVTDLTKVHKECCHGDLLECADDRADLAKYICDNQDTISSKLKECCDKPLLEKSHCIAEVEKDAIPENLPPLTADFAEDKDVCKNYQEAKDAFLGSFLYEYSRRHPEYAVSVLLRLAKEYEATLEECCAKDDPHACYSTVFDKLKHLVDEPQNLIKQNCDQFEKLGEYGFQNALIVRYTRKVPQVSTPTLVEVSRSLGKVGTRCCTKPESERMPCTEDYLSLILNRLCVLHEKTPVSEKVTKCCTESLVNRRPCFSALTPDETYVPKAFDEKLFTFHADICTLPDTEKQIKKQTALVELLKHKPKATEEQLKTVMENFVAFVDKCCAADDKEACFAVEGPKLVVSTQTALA
Focal adhesion kinase 1 (Homo sapiens), sequence (Q05397 whole entry, looked up): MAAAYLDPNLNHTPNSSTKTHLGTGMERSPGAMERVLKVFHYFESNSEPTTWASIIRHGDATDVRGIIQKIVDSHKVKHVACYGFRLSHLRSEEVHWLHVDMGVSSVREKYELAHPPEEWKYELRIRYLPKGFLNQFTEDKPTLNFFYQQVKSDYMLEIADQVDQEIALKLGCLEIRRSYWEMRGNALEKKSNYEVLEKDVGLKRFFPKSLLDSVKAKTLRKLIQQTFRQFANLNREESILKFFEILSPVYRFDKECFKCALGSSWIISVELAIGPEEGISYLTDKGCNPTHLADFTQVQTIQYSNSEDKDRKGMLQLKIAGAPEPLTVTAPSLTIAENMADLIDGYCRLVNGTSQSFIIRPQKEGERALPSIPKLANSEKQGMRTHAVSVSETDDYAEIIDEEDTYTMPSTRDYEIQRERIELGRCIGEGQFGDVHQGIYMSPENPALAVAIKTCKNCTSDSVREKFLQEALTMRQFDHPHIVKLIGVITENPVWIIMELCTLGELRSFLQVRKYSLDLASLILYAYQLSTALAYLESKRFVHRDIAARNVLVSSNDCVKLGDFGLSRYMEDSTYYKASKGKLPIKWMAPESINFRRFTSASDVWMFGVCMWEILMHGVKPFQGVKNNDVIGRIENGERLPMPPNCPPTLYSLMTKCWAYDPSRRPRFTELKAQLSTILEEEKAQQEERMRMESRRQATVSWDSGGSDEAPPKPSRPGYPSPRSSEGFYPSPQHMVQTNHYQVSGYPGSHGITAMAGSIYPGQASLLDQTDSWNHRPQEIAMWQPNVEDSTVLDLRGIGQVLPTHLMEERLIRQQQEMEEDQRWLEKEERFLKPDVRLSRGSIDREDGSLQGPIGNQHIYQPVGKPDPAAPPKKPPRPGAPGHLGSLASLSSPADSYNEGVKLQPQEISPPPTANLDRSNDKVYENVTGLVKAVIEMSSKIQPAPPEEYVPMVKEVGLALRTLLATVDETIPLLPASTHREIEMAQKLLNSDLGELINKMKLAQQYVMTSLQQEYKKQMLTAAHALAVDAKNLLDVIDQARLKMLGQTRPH

Row | Compound | composite z-score (Albumin (Bos taurus)) | composite Z-score [1] | composite z-score [2] | composite z-score [3] | composite z-score [4] | composite z-score [5] | composite z-score [6] | composite z-score (Sam68 (KHDRBS1)) | composite z-score [7] | composite z-score [8] | composite z-score [9] | composite z-score [10] | composite z-score [11] | composite z-score [12] | composite z-score [13] | composite z-score [14] | z-score [15] | composite z-score (Lefty1) | composite z-score [16] | z-score [17]
1 | C=C(C(=O)CC[C@@H](OC(=O)c1ccccc1-c1ccccc1C(=O)O)c1ccc(OCCO)cc1)C(C)C | 0.0832 | -0.32 (inactive) | 0.169 | -0.0876 | 0.801 | 0.393 | -0.0004 | 0.929 | 0.639 | 0.94 | 1.19 | 0.977 | -0.118 | 0.691 | 1.2 | 1.77 | 0.58 | 1.26 | 0.889 | -2.66 (inactive)
2 | COCCOC(=O)N1C(=O)[C@@]2(c3cc(C#CCNC(N)=O)ccc31)[C@H](C(=O)N1CCN(c3ncccn3)CC1)[C@H]1C(=O)O[C@H](c3ccccc3)[C@H](c3ccccc3)N1[C@@H]2c1ccc(O)cc1 | 0.526 | -0.453 (inactive) | -0.457 | -0.292 | 0.371 | -0.864 | 0.555 | -0.396 | -0.956 | -0.785 | -0.031 | -0.937 | -0.305 | -1 | -0.974 | -0.623 | 0.284 | -1.19 | 0.0548 | 0.0121 (inactive)
3 | O=C1NC(=O)C2C1C=CC(C(O)c1ccc(F)cc1)N2Nc1ccc(Cl)cc1Cl (stereo not given) | 0.369 | 1.69 (inactive) | 0.0488 | -0.0113 | 0.732 | 2.4 | 0.591 | 0.246 | -0.242 | -0.345 | 1.97 | 0.638 | -0.0637 | -0.566 | -0.157 | -0.459 | -0.553 | -0.334 | -0.0287 | -1.32 (inactive)
4 | N#Cc1ccc(NN2C(C(O)c3ccc(B(O)O)cc3)C=CC3CN(c4ccccc4)C(=O)C32)cc1 (stereo not given) | 0.813 | -0.254 (inactive) | -0.128 | -0.188 | 0.852 | 0.417 | -0.247 | 0.141 | -0.412 | 0.133 | 0.48 | -0.633 | -0.508 | 0.529 | -0.0923 | -0.436 | -0.408 | -0.118 | 0.485 | -1.24 (inactive)
5 | CC(C)[Si](C#Cc1ccccc1)(O[C@H](c1ccccc1)c1cn(Cc2ccccc2)nn1)C(C)C | 0.939 | 0.708 (inactive) | -0.127 | -0.189 | 0.57 | 0.467 | 0.471 | 0.879 | 0.664 | 1.17 | 0.409 | 1.11 | 0.188 | 0.588 | 1.11 | 1.3 | -0.485 | -0.0104 | 0.139 | -1.3 (inactive)
6 | COc1ccc(C(O)C2C=CC3C(=O)N(C)C(=O)C3N2Nc2ccccc2)cc1 (stereo not given) | 0.986 | 0.195 (inactive) | 0.344 | 0.0753 | 0.376 | 2.87 | 0.388 | 1.28 | -0.224 | 1.17 | 0.908 | 1.24 | 0.368 | 0.925 | 0.578 | 0.0159 | 0.436 | -0.341 | 1.08 | -1.17 (inactive)
